Several values for one entry are separate records, joined by “and”; a condition that tells them apart may be missing. Equal entries are not always repeated. The whole screen tested about 5,500 compounds, of which about 2,000 (36%) were called active. Roughly 18% stayed inconclusive and do not appear here. Cut-off read from the data, not from the text of the source: active = normalized growth mostly below about 0.91 (no sharp cut-off); inconclusive = no clear call, values can overlap the other calls; inactive = mostly above about 0.92. The list shows a part of the results.
Test: chemical genetic growth profiling, strain panel (AID 1159580);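 note: tested at 20 µM; growth read once vehicle control cultures reached saturation at 30 °C; 1 = growth at the plate median or of vehicle wells; lower values mean less growth of the strain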
Conditions: S. cerevisiae deletion strains, growth OD

Measured: normalized growth

CCC[C@@H]1C[C@@H](C(=O)N[C@H]([C@H]2O[C@H](SC)[C@H](O)[C@@H](O)[C@H]2O)[C@H](C)O)N(C)C1
inactive: locus YAL021C, strain ccr4, active compounds read low 0.981 | locus YAL026C, strain drs2, active compounds read low 0.99 | locus YAL030W, strain snc1, active compounds read low 0.984 | locus YBL061C, strain skt5, active compounds read low 0.981 | locus YBR009C, strain hhf1, active compounds read low 1.01 | locus YBR021W, strain FUR4, active compounds read low 1.01 | locus YBR023C, strain chs3, active compounds read low 0.977 | locus YBR171W, strain sec66, active compounds read low 0.962 | locus YBR229C, strain ROT2, active compounds read low 0.991 | locus YBR231C, strain swc5, active compounds read low 0.981 | locus YBR279W, strain paf1, active compounds read low 0.985 | locus YCL011C, strain gbp2, active compounds read low 0.997 | locus YCL016C, strain dcc1, active compounds read low 1.03 | locus YCL029C, strain bik1, active compounds read low 0.996 | locus YCL061C, strain MRC1, active compounds read low 0.969 | locus YCL069W, strain vba3, active compounds read low 0.971 | locus YCR088W, strain abp1, active compounds read low 0.973 | locus YDL005C, strain med2, active compounds read low 0.979 | locus YDL035C, strain GPR1, active compounds read low 1.02 | locus YDL040C, strain nat1, active compounds read low 0.975 | locus YDL074C, strain BRE1, active compounds read low 1.03 | locus YDL101C, strain DUN1, active compounds read low 0.983 | locus YDL134C, strain PPH21, active compounds read low 1 | locus YDL185W, strain tfp1, active compounds read low 0.979 | locus YDL192W, strain arf1, active compounds read low 0.98 | locus YDR001C, strain nth1, active compounds read low 0.958 | locus YDR069C, strain doa4, active compounds read low 0.965 | locus YDR101C, strain arx1, active compounds read low 1.01 | locus YDR137W, strain rgp1, active compounds read low 0.983 | locus YDR150W, strain NUM1, active compounds read low 1 | locus YDR159W, strain sac3, active compounds read low 1.01 | locus YDR162C, strain NBP2, active compounds read low 1.01 | locus YDR195W, strain ref2 0.922 | locus YDR297W, strain sur2, active compounds read low 0.975 | locus YDR318W, strain mcm21, active compounds read low 0.989 | locus YDR334W, strain swr1, active compounds read low 0.929 | locus YDR335W, strain msn5, active compounds read low 0.974 | locus YDR388W, active compounds read low 0.992 | locus YDR392W, strain spt3, active compounds read low 1.04 | locus YDR502C, strain sam2, active compounds read low 0.991 | locus YEL003W, strain gim4, active compounds read low 0.952 | locus YEL037C, strain rad23, active compounds read low 0.983 | locus YEL061C, strain CIN8 (second series), active compounds read low 0.962 | locus YEL061C, strain CIN8, active compounds read low 1.01 | locus YER015W, strain faa2, active compounds read low 1.01 | locus YER016W, strain bim1, active compounds read low 0.987 | locus YER110C, active compounds read low 0.983 | locus YER111C, strain swi4, active compounds read low 0.98 | locus YER155C, strain BEM2 (second series), active compounds read low 0.986 | locus YER155C, strain BEM2, active compounds read low 0.975 | locus YER167W, strain BCK2, active compounds read low 1.02 | locus YFR010W, strain ubp6, active compounds read low 0.974 | locus YGL078C, strain dbp3, active compounds read low 0.981 | locus YGL086W, strain mad1, active compounds read low 1 | locus YGL167C, strain pmr1, active compounds read low 0.959 | locus YGL173C, strain kem1, active compounds read low 0.973 | locus YGL227W, strain vid30, active compounds read low 0.978 | locus YGL240W, strain doc1, active compounds read low 0.958 | locus YGL248W, strain PDE1, active compounds read low 0.986 | locus YGL253W, strain hxk2, active compounds read low 0.992 | locus YGR078C, strain PAC10, active compounds read low 0.993 | locus YGR135W, strain pre9, active compounds read low 0.955 | locus YGR252W, strain gcn5, active compounds read low 0.943 | locus YHR013C, strain ard1, active compounds read low 0.993 | locus YHR027C, strain rpn1, active compounds read low 0.981 | locus YHR030C, strain SLT2, active compounds read low 1.01 | locus YHR079C, strain IRE1 (second series), active compounds read low 0.998 | locus YHR079C, strain IRE1, active compounds read low 1.03 | locus YHR094C, strain hxt1, active compounds read low 0.998 | locus YHR129C, strain ARP1, active compounds read low 0.981 | locus YHR142W, strain chs7, active compounds read low 0.995 | locus YHR200W, strain rpn10, active compounds read low 0.993 | locus YIL066C, strain RNR3, active compounds read low 0.991 | locus YIL073C, strain SPO22, active compounds read low 1 | locus YIL125W, strain kgd1, active compounds read low 0.985 | locus YIR030C, strain dcg1, active compounds read low 0.99 | locus YJL092W, strain hpr5, active compounds read low 0.977 | locus YJL095W, strain BCK1 (second series), active compounds read low 0.978 | locus YJL095W, strain BCK1, active compounds read low 0.98 and 1.02 | locus YJL115W, strain asf1, active compounds read low 0.977 | locus YJL129C, strain trk1, active compounds read low 0.984 | locus YJL134W, strain LCB3, active compounds read low 0.998 | locus YJL154C, strain vps35, active compounds read low 0.969 | locus YJL164C, strain tpk1, active compounds read low 1.01 | locus YJL166W, strain qcr8, active compounds read low 0.934 | locus YJL168C, strain set2, active compounds read low 0.992 | locus YJL187C, strain SWE1 (second series), active compounds read low 0.984 | locus YJR043C, strain POL32, active compounds read low 1.01

From PubChem BioAssay AID1159580 (chemical genetic matrix, 2015)
